The record followed here is PubChem BioAssay (Tox21).

Structures are written as SMILES. Results filed as inconclusive are left out. Where a call stands in place of a potency, no number is given. Active and inactive are the calls of the source. Unless noted, the call rests on the fitted dose curve; in most records, active means well fitted cell-killing curve with a large enough effect in the repeat runs; inconclusive means weak or mixed curves, or effect the other way; inactive means no such curve, though single readings can be large or run the other way.

The target in one assay is Peroxisome proliferator-activated receptor gamma (Homo sapiens) (UniProt P37231). Nature of the assay: qHTS assay to identify small molecule agonists of the peroxisome proliferator-activated receptor gamma (PPARg) signaling pathway (AID 743094; active means well fitted activation curve with a large enough effect in the signal ratio in the repeat runs, not every such curve was filed as active; the % refers to the signal ratio). Particulars: HEK293H PPARg-UAS-bla, beta-lactamase FRET ratio, 17 h; series mostly up to 57 µM. A digest of the protocol: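 Agonist activity was taken from a beta-lactamase reporter (FRET substrate, 1 h at room temperature) in HEK293H cells carrying a PPARg UAS-bla construct. Compounds in DMSO were incubated 17 h at 37C after a 5 h cell pre-incubation.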
Sequence of Peroxisome proliferator-activated receptor gamma (Homo sapiens) (P37231 whole entry, looked up): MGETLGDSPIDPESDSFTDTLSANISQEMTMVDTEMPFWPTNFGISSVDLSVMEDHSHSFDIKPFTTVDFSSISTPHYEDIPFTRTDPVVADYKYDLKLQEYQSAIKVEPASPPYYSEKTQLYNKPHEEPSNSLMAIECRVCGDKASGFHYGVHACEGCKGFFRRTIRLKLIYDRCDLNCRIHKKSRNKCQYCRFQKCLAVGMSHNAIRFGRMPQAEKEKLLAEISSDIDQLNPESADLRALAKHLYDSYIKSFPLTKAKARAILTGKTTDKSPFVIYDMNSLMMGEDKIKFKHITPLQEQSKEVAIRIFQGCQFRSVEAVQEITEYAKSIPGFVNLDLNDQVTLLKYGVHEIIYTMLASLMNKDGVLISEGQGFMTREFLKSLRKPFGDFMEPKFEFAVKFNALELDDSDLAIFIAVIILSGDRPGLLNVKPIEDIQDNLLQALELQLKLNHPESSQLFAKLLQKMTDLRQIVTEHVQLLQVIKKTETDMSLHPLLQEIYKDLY
In general terms: qHTS replaces the single test concentration by a dilution series.
With `CCOC(=O)NC(O)C(Cl)(Cl)Cl` (stereo unspecified), the Potency result was “inactive”.

Consider `O=S(=O)(Cl)Cl`, for which the Potency result was “inactive”.

On to `C=CC(=O)OCC`, for which the Potency entry was “inactive”.

With `CCOP(=O)(SC(C)CC)N1CCSC1=O` (stereo unspecified), the Potency entry is “inactive”.

Regarding `CCC(C)(C)O`, the Potency result is “inactive”.

Take `CC1(C)CC(=O)CC(C)(C)N1[O]`: the Potency entry is “inactive”.

Consider `C[N+]1(CCF)[C@@H]2CC[C@H]1CC(OC(=O)C(O)(c1ccccc1)c1ccccc1)C2` (stereo partly specified), for which the Potency entry was “inactive”.

In the case of `CC(C)C1(C)N=C(c2ncccc2C(=O)O)NC1=O` (stereo unspecified), the Potency result is “inactive”.

In the case of `CCOC(=O)c1cncn1C(C)c1ccccc1` (stereo unspecified), the Potency entry was “inactive”.

In the case of `NC(=S)c1c(Cl)cccc1Cl`, the Potency result is “inactive”.

Consider `O=S(=O)(c1ccccc1)c1ccccc1`, for which the Potency entry was “inactive”.

As for `CC(C)(C)NCC(O)c1cc(Cl)c(N)c(C(F)(F)F)c1` (stereo unspecified), the Potency result was “inactive”.

As for `CCOc1cccc(C2(N3CCN(c4ccccc4)CC3)CCC(C)CC2)c1` (stereo unspecified), the Potency entry was “inactive”.

As to `C[C@H](N)[C@H](O)c1ccc(O)c(O)c1`, the Potency entry is “inactive”.

For `N#CC(C#N)=Cc1ccc(O)c(O)c1`, the Potency entry is “inactive”.

On to `CCCCCCCCCCCCCCCl`, for which the Potency entry is “inactive”.

For `CN1C(=O)CN=C(c2ccccc2)c2cc([N+](=O)[O-])ccc21`, the Potency result is “inactive”.

As to `NCCc1cc(O)c(O)cc1O`, the Potency entry is “inactive”.

As for `CCCN(CCC)C(=O)Cc1c(-c2ccc(Cl)cc2)nc2ccc(Cl)cn12`, the Potency entry is “inactive”.

A further assay shares this target. Kind of assay: qHTS assay to identify small molecule antagonists of the peroxisome proliferator-activated receptor gamma (PPARg) signaling pathway (AID 743191; calls by dose curve; further: nearly all actives have a fitted effect of over 30% in size; further: potency means the concentration at half of the fitted maximal effect). Particulars: HEK293H PPARg-UAS-bla, beta-lactamase ratio, antagonist, 17 h; series mostly up to 62.6 µM. In short, it runs like this:
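GeneBLAzer PPARg UAS-bla HEK293H cells, 5 h post-plating, exposed to compounds 17 h at 37C. LiveBLAzer B/G FRET substrate added for 1 h at room temperature; beta-lactamase reporter read by fluorescence intensity.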
On to `CC(Cc1ccccc1)NCc1ccccc1Cl` (stereo unspecified), for which the Potency result was “inactive”.

Regarding `O=S(=O)(Cl)Cl`, the Potency result was “inactive”.

Regarding `O=C(N/N=C/c1ccc([N+](=O)[O-])o1)c1cc([N+](=O)[O-])cc([N+](=O)[O-])c1O`, the Potency entry was “inactive”.

With `C#CC(O)(C=CCl)CC` (stereo unspecified), the Potency result is “inactive”.

As for `CC(Oc1cccc(Cl)c1)C(=O)O` (stereo unspecified), the Potency result is “inactive”.

For `CCOP(=O)(SC(C)CC)N1CCSC1=O` (stereo unspecified), the Potency entry was “inactive”.

As for `CCC(C)(C)O`, the Potency entry is “inactive”.

`CC(Cl)C(=O)O` (stereo unspecified): the Potency result was “inactive”.

As for `C[N+]1(CCF)[C@@H]2CC[C@H]1CC(OC(=O)C(O)(c1ccccc1)c1ccccc1)C2` (stereo partly specified), the Potency entry is “inactive”.

Consider `CCOC(=O)c1cncn1C(C)c1ccccc1` (stereo unspecified), for which the Potency result was “inactive”.

Regarding `NC(=S)c1c(Cl)cccc1Cl`, the Potency entry is “inactive”.

As to `O=S(=O)(c1ccccc1)c1ccccc1`, the Potency result was “inactive”.

For the compound `CCOc1cccc(C2(N3CCN(c4ccccc4)CC3)CCC(C)CC2)c1` (stereo unspecified), the Potency result was “inactive”.

For `CN1C(=O)CN=C(c2ccccc2)c2cc([N+](=O)[O-])ccc21`, the Potency result was “inactive”.

On to `CCOC(C(=O)OCCN(C)C)(c1ccccc1)c1ccccc1`, for which the Potency entry is “inactive”.

Regarding `NCCc1cc(O)c(O)cc1O`, the Potency result is “inactive”.

With `O=C(NC(=O)c1cc(F)c(F)cc1Cl)Nc1cc(F)ccc1N1CCC(C(=O)O)CC1`, the Potency was 1900 nM (active).

Tested on in a further assay: not listed separately
Nature of the assay: qHTS assay to identify small molecule antagonists of the peroxisome proliferator-activated receptor gamma (PPARg) signaling pathway - cell viability counter screen (AID 743194). Further: nearly all actives have a fitted effect of over 55% in size. The conditions noted are these: PPARg-bla HEK293H viability, CellTiter-Glo luminescence, 17 h; Potency: co-treated with 50 nM rosiglitazone; series mostly up to 62.6 µM. In short, it runs like this:
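Cytotoxicity counter screen in PPARg-bla HEK293H cells, same wells as reporter assay. Compounds plus 50 nM rosiglitazone (final) for 17 h at 37 C, then viability read by CellTiter-Glo luminescence.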
As for `CCOC(=O)NC(O)C(Cl)(Cl)Cl` (stereo unspecified), the Potency entry is “inactive”.

For `O=C(O)C(F)(F)C(F)(F)C(F)(F)C(F)(F)C(F)(F)C(F)(F)C(F)(F)C(F)(F)F`, the Potency result was “inactive”.

With `CC(Cc1ccccc1)NCc1ccccc1Cl` (stereo unspecified), the Potency entry was “inactive”.

On to `Nc1ccccc1C(=O)OCC(O)CO` (stereo unspecified), for which the Potency result was “inactive”.

As for `O=S(=O)(Cl)Cl`, the Potency entry was “inactive”.

As to `O=C(N/N=C/c1ccc([N+](=O)[O-])o1)c1cc([N+](=O)[O-])cc([N+](=O)[O-])c1O`, the Potency entry is “inactive”.

Consider `C#CC(O)(C=CCl)CC` (stereo unspecified), for which the Potency result was “inactive”.

Regarding `COc1cc(CC#N)cc(OC)c1OC`, the Potency result is “inactive”.

Take `C=CC(=O)OCC`: the Potency entry was “inactive”.

Take `CC(Oc1cc(Cl)c(Cl)cc1Cl)C(=O)O` (stereo unspecified): the Potency result was “inactive”.

With `CC(Oc1cccc(Cl)c1)C(=O)O` (stereo unspecified), the Potency entry was “inactive”.

For `CCOP(=O)(SC(C)CC)N1CCSC1=O` (stereo unspecified), the Potency result is “inactive”.

With `CCC(C)(C)O`, the Potency result was “inactive”.

On to `CC1(C)CC(=O)CC(C)(C)N1[O]`, for which the Potency entry is “inactive”.

As to `CCC(=O)O[C@@H]1C=C2CCC3C(CCC4(C)C3CC[C@@H]4OC(=O)CC)C2CC1` (stereo partly specified), the Potency result is “inactive”.

With `CC(Cl)C(=O)O` (stereo unspecified), the Potency entry was “inactive”.

As for `C=CCN1C[C@H](C)N([C@H](c2ccc(C(=O)N(CC)CC)cc2)c2cccc(OC)c2)C[C@H]1C`, the Potency entry was “inactive”.

Consider `CC(=O)NNc1ccccc1`, for which the Potency result is “inactive”.

As to `C[N+]1(CCF)[C@@H]2CC[C@H]1CC(OC(=O)C(O)(c1ccccc1)c1ccccc1)C2` (stereo partly specified), the Potency result is “inactive”.

On to `CC(C)C1(C)N=C(c2ncccc2C(=O)O)NC1=O` (stereo unspecified), for which the Potency result is “inactive”.

Turning to `CCOC(=O)c1cncn1C(C)c1ccccc1` (stereo unspecified), the Potency result was “inactive”.

Regarding `NC(=S)c1c(Cl)cccc1Cl`, the Potency entry is “inactive”.

For the compound `O=S(=O)(c1ccccc1)c1ccccc1`, the Potency entry is “inactive”.

Turning to `CC(C)(C)NCC(O)c1cc(Cl)c(N)c(C(F)(F)F)c1` (stereo unspecified), the Potency result was “inactive”.

As for `CCOc1cccc(C2(N3CCN(c4ccccc4)CC3)CCC(C)CC2)c1` (stereo unspecified), the Potency entry is “inactive”.

As for `C[C@H](N)[C@H](O)c1ccc(O)c(O)c1`, the Potency result was “inactive”.

Take `C=CC(C)(CCC=C(C)C)OC(=O)c1ccccc1N` (stereo unspecified): the Potency entry was “inactive”.

Take `CCCCCCCCCCCCCCCl`: the Potency entry is “inactive”.

With `CN1C(=O)CN=C(c2ccccc2)c2cc([N+](=O)[O-])ccc21`, the Potency result was “inactive”.

As for `CCOC(C(=O)OCCN(C)C)(c1ccccc1)c1ccccc1`, the Potency result was “inactive”.

In the case of `CC(CC(C(N)=O)(c1ccccc1)c1ccccc1)N(C)C` (stereo unspecified), the Potency result is “inactive”.

For `NCCc1cc(O)c(O)cc1O`, the Potency entry was “inactive”.

For `CCCN(CCC)C(=O)Cc1c(-c2ccc(Cl)cc2)nc2ccc(Cl)cn12`, the Potency result was “inactive”.

As for `Cc1nc(N(C)C)nc(OC(=O)N(C)C)c1C`, the Potency entry is “inactive”.

As for `C[C@H]1[C@@H]2Cc3ccc(O)cc3[C@@]1(C)CCN2C`, the Potency entry is “inactive”.
